Targets with a hit are over-represented here; the source holds about 7,900 in all. About 0.6% of all pairs of compound and target were hits.
How the values were obtained:
Assay in all cases: log2 fold change, soluble protein after heating vs DMSO (PISA); higher = thermal stabilisation; K562 cells, 10 uM, 30 min; active = over 0.2 and 3.5 SD of the protein, either way, in both replicates (recomputed)
saracatinib = compound: CN1CCN(CCOc2cc(OC3CCOCC3)c3c(Nc4c(Cl)ccc5c4OCO5)ncnc3c2)CC1 [saracatinib]
Outline: (§1)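 Thermal stability values are relative to control samples and come from duplicates. They are expressed as log2 fold changes. For measurement, K562 cells (2×10^6 cells/mL) received 10 μM compound for 30 min, and aliquots were heated for 3 min over 48°C-58°C, pooled, and extracted at 4°C in PBS with 0.5% NP-40. Soluble protein, the supernatant after 21,000xg for 90 min, was quantified by TMTpro 16plex LC-MS/MS with equalised channel sums.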

sotrastaurin = compound: CN1CCN(c2nc(C3=C(c4c[nH]c5ccccc45)C(=O)NC3=O)c3ccccc3n2)CC1 [sotrastaurin]
Outline: as §1

alvocidib = compound: CN1CC[C@H](c2c(O)cc(O)c3c(=O)cc(-c4ccccc4Cl)oc23)[C@H](O)C1 [alvocidib]
Outline: as §1

Tubastatin A = compound: CN1CCc2c(c3ccccc3n2Cc2ccc(C(=O)NO)cc2)C1 [Tubastatin A]
Outline: as §1

[1] = compound: CNC(=O)C1=CC=CC=C1NC2=NC(=NC=C2Cl)NC3=C(C=C(C=C3)N4CCOCC4)OC
Outline: as §1

defactinib = compound: CNC(=O)c1ccc(Nc2ncc(C(F)(F)F)c(NCc3nccnc3N(C)S(C)(=O)=O)n2)cc1 [defactinib]
Outline: as §1

rucaparib = compound: CNCc1ccc(-c2[nH]c3cc(F)cc4c3c2CCNC4=O)cc1 [rucaparib]
Outline: as §1

[2] = compound: CNc1nc(-c2ccc3c(N)n[nH]c3c2)cc(N2C[C@@H](C(=O)NC3CCCCC3)CC[C@H]2C)n1
Outline: as §1

encorafenib = compound: COC(=O)N[C@@H](C)CNc1nccc(-c2cn(C(C)C)nc2-c2cc(Cl)cc(NS(C)(=O)=O)c2F)n1 [encorafenib]
Outline: as §1

[3] = compound: COC(=O)[C@H](CCSC)NC(=O)C1=C(C=C(C=C1)NC[C@H](CS)N)C2=CC=CC=C2
Outline: as §1

[4] = compound: COC1=CC=C(C=C1)CN2C=CC3=C2C=C(C=C3)C(=O)NO
Outline: as §1

filanesib = compound: CON(C)C(=O)N1N=C(c2cc(F)ccc2F)S[C@@]1(CCCN)c1ccccc1 [filanesib]
Outline: as §1

zotarolimus = compound: CO[C@H]1C[C@@H]2CC[C@@H](C)[C@@](O)(O2)C(=O)C(=O)N2CCCC[C@H]2C(=O)O[C@H]([C@H](C)C[C@@H]2CC[C@H](n3cnnn3)[C@H](OC)C2)CC(=O)[C@H](C)/C=C(\C)[C@@H](O)[C@@H](OC)C(=O)[C@H](C)C[C@H](C)/C=C/C=C/C=C/1C [zotarolimus]
Outline: as §1

idasanutlin = compound: COc1cc(C(=O)O)ccc1NC(=O)[C@@H]1N[C@@H](CC(C)(C)C)[C@](C#N)(c2ccc(Cl)cc2F)[C@H]1c1cccc(Cl)c1F [idasanutlin]
Outline: as §1

alisertib = compound: COc1cc(Nc2ncc3c(n2)-c2ccc(Cl)cc2C(c2c(F)cccc2OC)=NC3)ccc1C(=O)O [alisertib]
Outline: as §1

[5] = compound: COc1cc2nc(-c3cc(F)ccc3O)nc(N[C@@H]3CNC[C@H]3C(C)(C)O)c2cc1OC
Outline: as §1

gefitinib = compound: COc1cc2ncnc(Nc3ccc(F)c(Cl)c3)c2cc1OCCCN1CCOCC1 [gefitinib]
Outline: as §1

[6] = compound: COc1cccc2cc(-c3nc([C@H]4CC[C@H](C(=O)O)CC4)n4ncnc(N)c34)[nH]c12
Outline: as §1

lapatinib = compound: CS(=O)(=O)CCNCc1ccc(-c2ccc3ncnc(Nc4ccc(OCc5cccc(F)c5)c(Cl)c4)c3c2)o1 [lapatinib]
Outline: as §1

pictilisib = compound: CS(=O)(=O)N1CCN(Cc2cc3nc(-c4cccc5[nH]ncc45)nc(N4CCOCC4)c3s2)CC1 [pictilisib]
Outline: as §1

Measured: log2 fold change

PPP1CA (UniProt P62136)
UniProt P62136, sequence (P62136 whole entry, looked up): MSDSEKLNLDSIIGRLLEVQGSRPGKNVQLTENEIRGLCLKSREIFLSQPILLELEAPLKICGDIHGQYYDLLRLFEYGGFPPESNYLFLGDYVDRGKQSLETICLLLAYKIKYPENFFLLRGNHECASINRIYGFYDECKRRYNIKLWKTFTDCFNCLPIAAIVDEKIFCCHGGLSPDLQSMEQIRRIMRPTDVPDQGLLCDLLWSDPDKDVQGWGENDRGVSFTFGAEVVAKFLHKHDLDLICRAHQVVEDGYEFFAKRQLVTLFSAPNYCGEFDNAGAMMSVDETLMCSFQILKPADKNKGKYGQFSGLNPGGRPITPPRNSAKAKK
active: [4] 0.263
inactive: saracatinib 0.036 | sotrastaurin -0.03 | alvocidib -0.027 | Tubastatin A -0.024 | [1] -0.009 | defactinib -0.033 | rucaparib -0.008 | [2] -0.028 | encorafenib -0.009 | [3] 0.018 | filanesib 0.012 | zotarolimus -0.032 | idasanutlin 0.016 | alisertib 0.024 | [5] 0.015 | gefitinib 0.032 | [6] 0.023 | lapatinib 0.001 | pictilisib 0.013

POP1 (UniProt Q99575)
inactive: saracatinib 0.077 | sotrastaurin -0.01 | alvocidib -0.049 | Tubastatin A 0.026 | [1] -0.002 | defactinib -0.055 | rucaparib 0.014 | [2] 0.014 | encorafenib 0.006 | [3] 0.016 | [4] 0.025 | filanesib -0.023 | zotarolimus 0.033 | idasanutlin -0.009 | alisertib -0.054 | [5] -0.109 | gefitinib 0.012 | [6] 0.021 | lapatinib 0.084 | pictilisib -0.01

PSMD8 (UniProt P48556)
inactive: saracatinib -0.039 | sotrastaurin -0.032 | alvocidib 0.135 | Tubastatin A 0.003 | [1] -0.009 | defactinib 0.1 | rucaparib 0.003 | [2] 0.028 | encorafenib 0.041 | [3] 0.043 | [4] -0.046 | filanesib 0.055 | zotarolimus -0.016 | idasanutlin 0.015 | alisertib -0.097 | [5] -0.038 | gefitinib -0.022 | [6] -0.061 | lapatinib 0.066 | pictilisib 0.097

PARP16 isoform 3 (UniProt Q8N5Y8)
UniProt Q8N5Y8, sequence (Q8N5Y8 whole entry, looked up): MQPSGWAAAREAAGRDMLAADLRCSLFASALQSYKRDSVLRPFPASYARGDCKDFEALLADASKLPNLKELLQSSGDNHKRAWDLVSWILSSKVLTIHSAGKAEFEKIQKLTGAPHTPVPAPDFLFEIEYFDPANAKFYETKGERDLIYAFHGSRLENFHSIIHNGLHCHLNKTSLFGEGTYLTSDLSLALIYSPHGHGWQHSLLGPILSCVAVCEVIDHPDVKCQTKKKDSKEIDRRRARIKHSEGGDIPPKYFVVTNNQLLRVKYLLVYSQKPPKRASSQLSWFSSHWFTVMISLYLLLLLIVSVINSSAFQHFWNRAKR
inactive: saracatinib 0.175 | sotrastaurin -0.038 | alvocidib -0.054 | Tubastatin A 0.005 | [1] -0.009 | defactinib 0.046 | rucaparib 0.198 | [2] -0.042 | encorafenib -0.087 | [3] -0.005 | [4] -0.029 | filanesib -0.13 | zotarolimus 0.039 | idasanutlin -0.056 | alisertib -0.075 | [5] -0.097 | gefitinib 0.011 | [6] -0.03 | lapatinib 0.071 | pictilisib -0.008

POLA1 (UniProt P09884)
UniProt P09884, sequence (P09884 whole entry, looked up): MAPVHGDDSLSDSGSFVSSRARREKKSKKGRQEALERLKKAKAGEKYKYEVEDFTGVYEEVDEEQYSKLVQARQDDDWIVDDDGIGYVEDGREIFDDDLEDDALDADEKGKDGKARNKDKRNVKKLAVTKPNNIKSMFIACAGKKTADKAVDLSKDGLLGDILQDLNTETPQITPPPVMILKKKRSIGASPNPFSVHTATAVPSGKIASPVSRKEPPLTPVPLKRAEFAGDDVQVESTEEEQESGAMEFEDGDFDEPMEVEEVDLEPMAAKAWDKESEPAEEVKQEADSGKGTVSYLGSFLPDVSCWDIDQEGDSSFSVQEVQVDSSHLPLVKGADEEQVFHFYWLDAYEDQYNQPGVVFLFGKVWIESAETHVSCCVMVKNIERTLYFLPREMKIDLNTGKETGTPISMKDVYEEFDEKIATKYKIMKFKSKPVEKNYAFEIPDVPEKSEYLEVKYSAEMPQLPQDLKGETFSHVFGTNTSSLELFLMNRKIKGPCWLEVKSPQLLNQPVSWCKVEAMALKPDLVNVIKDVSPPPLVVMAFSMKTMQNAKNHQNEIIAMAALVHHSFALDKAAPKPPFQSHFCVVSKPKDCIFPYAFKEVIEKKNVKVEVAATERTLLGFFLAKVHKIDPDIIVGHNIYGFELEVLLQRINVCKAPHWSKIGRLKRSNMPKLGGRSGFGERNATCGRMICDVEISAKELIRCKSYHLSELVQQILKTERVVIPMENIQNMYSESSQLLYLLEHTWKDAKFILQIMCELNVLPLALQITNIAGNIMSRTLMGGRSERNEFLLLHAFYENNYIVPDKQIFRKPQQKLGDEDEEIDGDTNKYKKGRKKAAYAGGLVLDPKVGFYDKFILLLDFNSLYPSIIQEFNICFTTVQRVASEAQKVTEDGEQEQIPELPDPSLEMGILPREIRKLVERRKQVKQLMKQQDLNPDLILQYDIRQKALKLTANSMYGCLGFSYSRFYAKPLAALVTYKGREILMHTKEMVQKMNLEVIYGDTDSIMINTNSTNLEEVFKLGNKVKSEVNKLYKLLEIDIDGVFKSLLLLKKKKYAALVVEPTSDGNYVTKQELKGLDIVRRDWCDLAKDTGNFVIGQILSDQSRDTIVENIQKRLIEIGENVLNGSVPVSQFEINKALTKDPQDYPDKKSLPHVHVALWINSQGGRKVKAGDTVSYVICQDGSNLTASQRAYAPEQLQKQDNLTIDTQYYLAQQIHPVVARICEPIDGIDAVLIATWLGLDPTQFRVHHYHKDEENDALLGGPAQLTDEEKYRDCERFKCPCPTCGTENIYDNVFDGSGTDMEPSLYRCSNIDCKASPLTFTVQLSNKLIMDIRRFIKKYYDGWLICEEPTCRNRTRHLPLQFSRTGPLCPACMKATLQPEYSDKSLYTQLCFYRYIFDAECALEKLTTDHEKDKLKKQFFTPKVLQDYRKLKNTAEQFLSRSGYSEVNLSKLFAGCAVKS
inactive: saracatinib 0.006 | sotrastaurin -0.096 | alvocidib -0.163 | Tubastatin A 0.025 | [1] 0.079 | defactinib -0.156 | rucaparib -0.126 | [2] -0.016 | encorafenib -0.005 | [3] -0.035 | [4] 0.053 | filanesib -0.023 | zotarolimus 0.008 | idasanutlin 0.003 | alisertib -0.053 | [5] 0.016 | gefitinib 0.015 | [6] -0.008 | lapatinib -0.005 | pictilisib 0.033

PDCD6 (UniProt O75340)
UniProt O75340, sequence (O75340 whole entry, looked up): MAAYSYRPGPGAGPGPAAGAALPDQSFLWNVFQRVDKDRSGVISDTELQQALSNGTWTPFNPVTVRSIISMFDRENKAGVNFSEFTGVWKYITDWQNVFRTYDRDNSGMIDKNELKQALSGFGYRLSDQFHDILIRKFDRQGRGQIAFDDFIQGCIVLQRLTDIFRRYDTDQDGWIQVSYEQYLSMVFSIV
inactive: saracatinib 0.038 | sotrastaurin -0.014 | alvocidib -0.003 | Tubastatin A 0.001 | [1] 0.026 | defactinib -0.017 | rucaparib -0.048 | [2] -0.153 | encorafenib 0.002 | [3] 0.004 | [4] -0.06 | filanesib -0.124 | zotarolimus -0.03 | idasanutlin -0.106 | alisertib 0.092 | [5] 0.047 | gefitinib -0.021 | [6] 0.013 | lapatinib -0.035 | pictilisib 0.038

POLR3K (UniProt Q9Y2Y1)
UniProt Q9Y2Y1, sequence (Q9Y2Y1 whole entry, looked up): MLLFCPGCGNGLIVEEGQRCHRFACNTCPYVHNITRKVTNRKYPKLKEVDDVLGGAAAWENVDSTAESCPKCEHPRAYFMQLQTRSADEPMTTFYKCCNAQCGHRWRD
inactive: saracatinib 0.052 | sotrastaurin -0.049 | alvocidib 0.038 | Tubastatin A 0.044 | [1] -0.035 | defactinib -0.086 | rucaparib 0.089 | [2] -0.098 | encorafenib -0.019 | [3] 0.015 | [4] -0.078 | filanesib -0.03 | zotarolimus -0.063 | idasanutlin 0.006 | alisertib -0.156 | [5] 0.01 | gefitinib -0.023 | [6] 0.044 | lapatinib 0.057 | pictilisib -0.04

POLR2K (UniProt P53803)
inactive: saracatinib -0.024 | sotrastaurin 0.032 | alvocidib 0.14 | Tubastatin A -0.031 | [1] -0.057 | defactinib 0.034 | rucaparib 0.039 | [2] -0.047 | encorafenib -0.174 | [3] -0.063 | [4] -0.052 | filanesib 0.071 | zotarolimus -0.05 | idasanutlin -0.101 | alisertib -0.005 | [5] 0.134 | gefitinib -0.012 | [6] -0.213 | lapatinib 0.003 | pictilisib 0.117

PPOX (UniProt P50336)
UniProt P50336, sequence (P50336 whole entry, looked up): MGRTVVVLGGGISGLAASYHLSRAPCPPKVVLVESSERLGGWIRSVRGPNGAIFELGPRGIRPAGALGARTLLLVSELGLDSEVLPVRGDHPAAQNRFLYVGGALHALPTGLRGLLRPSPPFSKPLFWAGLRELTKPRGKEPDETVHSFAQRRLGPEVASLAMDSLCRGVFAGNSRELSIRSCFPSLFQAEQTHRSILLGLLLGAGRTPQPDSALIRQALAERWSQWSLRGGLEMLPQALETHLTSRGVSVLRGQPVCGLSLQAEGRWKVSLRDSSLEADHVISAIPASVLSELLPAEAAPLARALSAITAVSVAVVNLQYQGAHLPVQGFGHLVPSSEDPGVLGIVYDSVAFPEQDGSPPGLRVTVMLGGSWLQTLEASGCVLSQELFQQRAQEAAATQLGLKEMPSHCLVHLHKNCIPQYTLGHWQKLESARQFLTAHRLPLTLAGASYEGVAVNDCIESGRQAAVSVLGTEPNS
active: [1] 0.534 | idasanutlin 0.574
inactive: saracatinib -0.087 | sotrastaurin 0.02 | alvocidib -0.049 | Tubastatin A -0.045 | defactinib -0.07 | rucaparib -0.059 | [2] 0.274 | encorafenib -0.018 | [3] -0.01 | [4] 0.324 | filanesib -0.226 | zotarolimus 0.352 | alisertib 0.033 | [5] -0.178 | gefitinib 0.116 | [6] 0.021 | lapatinib 0.471 | pictilisib 0.475

PTPA (UniProt Q15257)
UniProt Q15257, sequence (Q15257 whole entry, looked up): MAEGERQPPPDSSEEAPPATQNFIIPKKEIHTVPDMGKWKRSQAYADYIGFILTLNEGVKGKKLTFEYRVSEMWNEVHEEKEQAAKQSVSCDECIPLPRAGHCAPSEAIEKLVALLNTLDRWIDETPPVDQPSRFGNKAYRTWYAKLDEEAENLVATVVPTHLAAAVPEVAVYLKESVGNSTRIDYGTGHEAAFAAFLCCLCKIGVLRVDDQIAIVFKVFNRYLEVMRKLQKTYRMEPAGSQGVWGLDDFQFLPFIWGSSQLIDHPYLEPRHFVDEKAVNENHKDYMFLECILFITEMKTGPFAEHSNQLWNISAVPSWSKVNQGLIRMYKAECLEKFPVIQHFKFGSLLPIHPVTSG
inactive: saracatinib 0.009 | sotrastaurin 0.068 | alvocidib -0.06 | Tubastatin A -0.029 | [1] -0.036 | defactinib -0.033 | rucaparib -0.045 | [2] -0.012 | encorafenib 0.012 | [3] 0.003 | [4] -0.015 | filanesib -0.022 | zotarolimus 0.02 | idasanutlin -0.064 | alisertib -0.041 | [5] 0.034 | gefitinib 0.018 | [6] 0.036 | lapatinib 0.012 | pictilisib 0.02

PMM1 (UniProt Q92871)
inactive: saracatinib 0.006 | sotrastaurin 0.094 | alvocidib -0.011 | Tubastatin A -0.018 | defactinib -0.007 | rucaparib 0.095 | [2] 0.028 | encorafenib -0.017 | [3] -0.023 | [4] -0.084 | filanesib 0.021 | zotarolimus -0.003 | idasanutlin 0.022 | alisertib -0.039 | [5] 0.124 | gefitinib 0.16 | [6] 0.022 | lapatinib -0.02 | pictilisib -0.17
active: [1] -0.315

PIGG (UniProt Q5H8A4)
inactive: saracatinib -0.02 | sotrastaurin -0.015 | alvocidib -0.011 | Tubastatin A -0.037 | [1] 0.013 | defactinib 0.175 | rucaparib -0.013 | encorafenib 0.07 | [3] -0.057 | [4] -0.01 | filanesib -0.062 | zotarolimus 0.073 | idasanutlin 0.019 | alisertib -0.048 | [5] 0.098 | gefitinib -0.122 | [6] 0.049 | lapatinib 0.046 | pictilisib 0.017
active: [2] 0.27

PMPCB (UniProt O75439)
inactive: saracatinib 0.001 | sotrastaurin 0.051 | alvocidib -0.073 | Tubastatin A -0.068 | [1] 0.005 | defactinib -0.042 | rucaparib -0.033 | [2] -0.003 | encorafenib -0.022 | [3] -0.029 | [4] -0.046 | filanesib 0.036 | zotarolimus 0.047 | idasanutlin -0.122 | alisertib -0.078 | [5] 0.046 | gefitinib 0.006 | [6] 0.008 | lapatinib -0.054 | pictilisib -0.012

PKN1 isoform 2 (UniProt Q16512)
UniProt Q16512, sequence (Q16512 whole entry, looked up): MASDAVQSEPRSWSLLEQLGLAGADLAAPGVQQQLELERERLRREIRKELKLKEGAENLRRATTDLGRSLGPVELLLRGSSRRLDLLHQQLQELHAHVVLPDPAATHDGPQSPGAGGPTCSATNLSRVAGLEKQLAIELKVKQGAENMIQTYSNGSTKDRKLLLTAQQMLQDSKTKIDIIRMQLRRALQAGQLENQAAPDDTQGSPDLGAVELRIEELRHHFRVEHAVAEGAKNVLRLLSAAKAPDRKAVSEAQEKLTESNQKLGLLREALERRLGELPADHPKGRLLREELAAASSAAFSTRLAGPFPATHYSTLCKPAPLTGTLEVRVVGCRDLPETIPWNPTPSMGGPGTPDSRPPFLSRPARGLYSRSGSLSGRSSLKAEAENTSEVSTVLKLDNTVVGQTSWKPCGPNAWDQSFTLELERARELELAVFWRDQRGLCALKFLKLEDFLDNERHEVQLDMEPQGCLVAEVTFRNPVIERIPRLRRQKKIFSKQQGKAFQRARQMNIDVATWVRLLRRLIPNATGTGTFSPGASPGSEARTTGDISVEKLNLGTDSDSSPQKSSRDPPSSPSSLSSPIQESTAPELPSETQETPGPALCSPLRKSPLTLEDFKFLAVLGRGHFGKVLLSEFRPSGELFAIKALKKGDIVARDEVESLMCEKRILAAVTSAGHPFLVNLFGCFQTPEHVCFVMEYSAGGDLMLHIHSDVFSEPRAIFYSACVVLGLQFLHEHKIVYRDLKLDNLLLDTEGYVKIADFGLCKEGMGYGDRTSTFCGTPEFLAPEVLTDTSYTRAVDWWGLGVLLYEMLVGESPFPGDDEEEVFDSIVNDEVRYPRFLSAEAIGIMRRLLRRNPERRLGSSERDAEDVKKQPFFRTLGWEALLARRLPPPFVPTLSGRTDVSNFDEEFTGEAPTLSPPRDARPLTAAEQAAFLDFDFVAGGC
active: sotrastaurin -0.645
inactive: saracatinib -0.018 | alvocidib -0.048 | Tubastatin A 0.026 | [1] -0.088 | defactinib -0.121 | rucaparib 0.022 | [2] 0.026 | encorafenib 0.024 | [3] -0.014 | [4] 0.001 | filanesib 0.019 | zotarolimus 0.046 | idasanutlin -0.05 | alisertib -0.021 | [5] -0.217 | gefitinib 0.001 | [6] -0.044 | lapatinib -0.009 | pictilisib -0.007

QRICH1 (UniProt Q2TAL8)
UniProt Q2TAL8, sequence (Q2TAL8 whole entry, looked up): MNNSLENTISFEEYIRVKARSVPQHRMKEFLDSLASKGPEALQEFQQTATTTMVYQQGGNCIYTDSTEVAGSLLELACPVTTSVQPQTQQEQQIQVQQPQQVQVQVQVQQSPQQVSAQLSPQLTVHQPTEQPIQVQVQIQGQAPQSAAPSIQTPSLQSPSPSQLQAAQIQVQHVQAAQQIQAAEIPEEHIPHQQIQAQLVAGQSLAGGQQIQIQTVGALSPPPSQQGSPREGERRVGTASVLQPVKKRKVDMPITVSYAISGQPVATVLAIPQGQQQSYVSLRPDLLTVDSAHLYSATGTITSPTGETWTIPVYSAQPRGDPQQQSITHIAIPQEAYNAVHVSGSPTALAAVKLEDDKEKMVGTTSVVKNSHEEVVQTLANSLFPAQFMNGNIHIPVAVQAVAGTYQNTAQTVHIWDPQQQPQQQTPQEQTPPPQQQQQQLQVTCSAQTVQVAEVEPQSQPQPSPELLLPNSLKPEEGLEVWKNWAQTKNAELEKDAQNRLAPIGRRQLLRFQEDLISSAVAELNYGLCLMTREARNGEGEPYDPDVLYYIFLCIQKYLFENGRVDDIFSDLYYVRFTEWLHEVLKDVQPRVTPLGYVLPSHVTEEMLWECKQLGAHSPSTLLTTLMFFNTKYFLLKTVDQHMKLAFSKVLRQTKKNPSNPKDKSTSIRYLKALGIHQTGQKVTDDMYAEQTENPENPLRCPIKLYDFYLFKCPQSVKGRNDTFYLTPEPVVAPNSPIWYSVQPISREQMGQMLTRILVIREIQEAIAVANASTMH
inactive: saracatinib -0.019 | sotrastaurin -0.076 | alvocidib -0.127 | Tubastatin A 0.156 | [1] -0.036 | defactinib -0.271 | rucaparib -0.008 | [2] -0.004 | encorafenib 0.097 | [3] 0.169 | [4] 0.015 | filanesib 0.004 | zotarolimus -0.022 | idasanutlin -0.072 | alisertib 0.071 | [5] 0.08 | gefitinib 0.137 | [6] 0.032 | lapatinib 0.011

PLBD2 (UniProt Q8NHP8)
inactive: saracatinib 0.033 | sotrastaurin 0.031 | alvocidib 0.006 | Tubastatin A 0.01 | [1] 0.029 | defactinib -0.025 | rucaparib -0.115 | [2] -0.008 | encorafenib 0.005 | [3] 0.038 | [4] -0.069 | filanesib -0.015 | zotarolimus -0.029 | idasanutlin -0.012 | alisertib -0.048 | [5] -0.007 | gefitinib 0.018 | [6] 0.041 | lapatinib -0.008 | pictilisib 0.027

From the supplement of paper PMC10849652
